How the values were obtained:
Type in all cases: functional
[1] = target: Solute carrier family 2, facilitated glucose transporter member 1 (Homo sapiens) (UniProt P11166); assay: ST_JUDE_LEISH: Cytotoxicity at 2uM final concentration against transgenic Leishmania Mexicana promastigotes LmGLUT1 that are glucose transport deficient and complemented with the human glucose transporter GLUT1. Activity is measured by DNA content using SYBR green in vitro
[2] = target: Hexose transporter 1 (Plasmodium falciparum) (UniProt O97467); assay: ST_JUDE_LEISH: Cytotoxicity at 2uM final concentration against transgenic Leishmania Mexicana promastigotes LmPfHT that are glucose transport deficient and complemented with the Plasmodium falciparum hexose transporter. Activity is measured by DNA content using SYBR green in vitro
[3] = target: Glucose transporter (Leishmania mexicana) (UniProt O61059); assay: ST_JUDE_LEISH: Cytotoxicity at 2uM final concentration against transgenic Leishmania Mexicana promastigotes LmGT2 that are glucose transport deficient and complemented with the L. Mexicana glucose transporter 2. Activity is measured by DNA content using SYBR green in vitro

Chain of Solute carrier family 2, facilitated glucose transporter member 1 (Homo sapiens) (P11166 whole entry): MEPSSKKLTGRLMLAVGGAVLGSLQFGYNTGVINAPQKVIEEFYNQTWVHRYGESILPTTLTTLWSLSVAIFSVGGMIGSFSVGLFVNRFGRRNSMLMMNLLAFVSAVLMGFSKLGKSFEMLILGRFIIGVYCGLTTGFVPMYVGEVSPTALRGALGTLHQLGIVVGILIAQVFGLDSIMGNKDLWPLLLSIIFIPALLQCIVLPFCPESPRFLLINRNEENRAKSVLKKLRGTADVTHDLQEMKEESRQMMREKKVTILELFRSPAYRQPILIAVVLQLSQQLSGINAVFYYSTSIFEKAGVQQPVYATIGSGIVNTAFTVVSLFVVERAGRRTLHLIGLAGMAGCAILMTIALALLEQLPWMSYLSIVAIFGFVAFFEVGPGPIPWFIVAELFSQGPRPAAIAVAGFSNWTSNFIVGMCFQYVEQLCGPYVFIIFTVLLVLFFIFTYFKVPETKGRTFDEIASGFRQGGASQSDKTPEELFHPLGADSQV

## O=[N+]([O-])c1ccc(N/C(=N\c2ccccc2Br)NC2CCCc3ccccc32)c(O)c1 (centres undefined)
[1]
  inhibition: 0.73%
[2]
  inhibition: -1.02%
[3]
  inhibition: -1.9%

## CC(C)(CNC(=O)[C@@H]1CCCN(CCOc2ccc(F)c(F)c2)C1)c1nc(-c2ccc(Cl)c(O)c2)c(-c2ccncc2)[nH]1
[1]
  inhibition: 0.3%
[2]
  inhibition: -0.12%
[3]
  inhibition: 1.28%

## Fc1cccc2sc(Nc3nc(-c4ccccn4)cs3)nc12
[1]
  inhibition: 1.42%
[2]
  inhibition: 0.63%
[3]
  inhibition: -5.6%

## O=C(Nc1cccc(CN2CCCN(Cc3ccc(O)cc3)CC2)c1)c1ccc2ccccc2c1
[1]
  inhibition: 4.27%
[2]
  inhibition: 4.08%
[3]
  inhibition: 3.93%

## O=S(=O)(Nc1cccc(CCN2CCC(N3CCCCC3)CC2)c1)c1cccc2cccnc12
[1]
  inhibition: 0.25%
[2]
  inhibition: 0.35%
[3]
  inhibition: -2.07%

## OC(CNCCCc1ccccc1)c1cc(OCc2ccccc2)cc(OCc2ccccc2)c1 (centres undefined)
[1]
  inhibition: 6.81%
[2]
  inhibition: 2.05%
[3]
  inhibition: 1.79%

## Cc1cc(N(C)C)nc(Nc2ccc(NC(=O)c3ccc(Br)o3)cc2)n1
[1]
  inhibition: 7.73%
[2]
  inhibition: 9.85%
[3]
  inhibition: 3.96%

## COc1ccc2[nH]ccc(=NN=Cc3cccnc3)c2c1
[1]
  inhibition: 1.08%
[2]
  inhibition: -2.41%
[3]
  inhibition: 1.2%

## Fc1ccc2[nH]cc(CCNCc3ccc(-c4cccc(-c5nc6ccccc6[nH]5)c4)cc3)c2c1
[1]
  inhibition: 4.9%
[2]
  inhibition: 4.54%
[3]
  inhibition: 3.56%

## COc1ccc(-c2nc(NC(=O)CS(=O)(=O)c3ccc(C)cc3)sc2C)cc1
[1]
  inhibition: 8.39%
[2]
  inhibition: 6.4%
[3]
  inhibition: 0.17%

## c1cncc(Oc2ccc(Nc3ccnc4cc(-c5cccc(CNCCN6CCOCC6)c5)ccc34)cc2)c1
[1]
  inhibition: 0.19%
[2]
  inhibition: -1.57%
[3]
  inhibition: 1.1%

## O=C(NC1CCCCN(Cc2ccccc2O)C1)c1ccc(Cl)c(Cl)c1 (centres undefined)
[1]
  inhibition: 7.63%
[2]
  inhibition: 5.13%
[3]
  inhibition: 3.76%

## Cc1cc(NC(=O)Nc2ccc3ncccc3c2)c2ccccc2n1
[1]
  inhibition: 4.47%
[2]
  inhibition: 3.97%
[3]
  inhibition: 1.94%

## CCN(CC)CCNc1ccnc2[nH]c3ccc([N+](=O)[O-])cc3c12
[1]
  inhibition: 3.68%
[2]
  inhibition: 3.92%
[3]
  inhibition: 3.99%

## Cc1cccc2nc(-c3ccc(-c4ccc(CN5CCCC(N)C5)cc4)s3)[nH]c12 (centres undefined)
[1]
  inhibition: 0.2%
[2]
  inhibition: 0.06%
[3]
  inhibition: 0.74%

## COc1ccccc1C1CCN(CCN2CCC(NC(=O)c3ccc(-c4ccc(C#N)cc4)cc3)CC2)CC1
[1]
  inhibition: -0.2%
[2]
  inhibition: 2.09%
[3]
  inhibition: 1.89%

## CCOC(=O)N1CCN(C(=O)Nc2ccc(Cl)cc2)CC1
[1]
  inhibition: 1.34%
[2]
  inhibition: 1%
[3]
  inhibition: 0.32%

## CCOc1ccc(OCC(=O)Nc2nc(-c3ccc(OC)cc3)c(C)s2)cc1
[1]
  inhibition: 0.75%
[2]
  inhibition: 1.74%
[3]
  inhibition: 1.45%

— ChEMBL document CHEMBL3433997, “St. Jude Leishmania screening dataset” (2016)
